# Key:
# [1] = biological target: T1, Mitogen-activated protein kinase 12 (Homo sapiens) (UniProt P53778); settings: at 1 µM;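 also: values are averaged p38gamma kinase inhibition readings, compounds tested at 1 µM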
# T1 sequence (whole entry): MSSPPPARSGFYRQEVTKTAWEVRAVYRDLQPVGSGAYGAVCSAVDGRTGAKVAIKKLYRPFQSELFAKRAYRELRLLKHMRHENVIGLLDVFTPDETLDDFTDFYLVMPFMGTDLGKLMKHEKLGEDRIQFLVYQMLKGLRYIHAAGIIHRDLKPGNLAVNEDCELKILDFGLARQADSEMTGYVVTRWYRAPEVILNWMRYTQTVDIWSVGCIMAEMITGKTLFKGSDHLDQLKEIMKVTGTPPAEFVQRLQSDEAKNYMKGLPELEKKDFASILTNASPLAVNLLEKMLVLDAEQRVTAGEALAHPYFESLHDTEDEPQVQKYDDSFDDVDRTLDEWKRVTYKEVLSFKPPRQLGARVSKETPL
# [2] = biological target: SRSF protein kinase 1 (Homo sapiens) (UniProt Q96SB4); settings: at 0.1 µM
# Sequence of SRSF protein kinase 1 (Homo sapiens) (Q96SB4 whole entry, canonical isoform): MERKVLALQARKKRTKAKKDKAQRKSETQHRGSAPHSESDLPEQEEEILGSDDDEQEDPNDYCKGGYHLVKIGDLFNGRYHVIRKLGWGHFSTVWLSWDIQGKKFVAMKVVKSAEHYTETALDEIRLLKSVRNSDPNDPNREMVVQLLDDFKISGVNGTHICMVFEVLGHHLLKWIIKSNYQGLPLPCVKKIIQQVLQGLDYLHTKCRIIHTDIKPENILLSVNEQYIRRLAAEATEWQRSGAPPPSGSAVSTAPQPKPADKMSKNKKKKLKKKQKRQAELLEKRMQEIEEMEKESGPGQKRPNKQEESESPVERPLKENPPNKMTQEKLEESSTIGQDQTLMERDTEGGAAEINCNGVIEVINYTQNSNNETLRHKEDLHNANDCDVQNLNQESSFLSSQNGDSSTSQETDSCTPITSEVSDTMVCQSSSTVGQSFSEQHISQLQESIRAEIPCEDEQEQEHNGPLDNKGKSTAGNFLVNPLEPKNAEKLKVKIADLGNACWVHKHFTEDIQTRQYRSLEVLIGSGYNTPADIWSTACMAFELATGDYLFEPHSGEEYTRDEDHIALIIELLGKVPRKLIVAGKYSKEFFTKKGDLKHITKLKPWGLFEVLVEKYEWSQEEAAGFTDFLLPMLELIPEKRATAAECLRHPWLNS
# [3] = biological target: SRSF protein kinase 1 (Homo sapiens) (UniProt Q96SB4); settings: at 1 µM
# [4] = biological target: Phosphatidylinositol 4,5-bisphosphate 3-kinase catalytic subunit alpha isoform (Homo sapiens) (UniProt P42336); settings: at 0.1 µM
# Sequence of Phosphatidylinositol 4,5-bisphosphate 3-kinase catalytic subunit alpha isoform (Homo sapiens) (P42336 whole entry, canonical isoform): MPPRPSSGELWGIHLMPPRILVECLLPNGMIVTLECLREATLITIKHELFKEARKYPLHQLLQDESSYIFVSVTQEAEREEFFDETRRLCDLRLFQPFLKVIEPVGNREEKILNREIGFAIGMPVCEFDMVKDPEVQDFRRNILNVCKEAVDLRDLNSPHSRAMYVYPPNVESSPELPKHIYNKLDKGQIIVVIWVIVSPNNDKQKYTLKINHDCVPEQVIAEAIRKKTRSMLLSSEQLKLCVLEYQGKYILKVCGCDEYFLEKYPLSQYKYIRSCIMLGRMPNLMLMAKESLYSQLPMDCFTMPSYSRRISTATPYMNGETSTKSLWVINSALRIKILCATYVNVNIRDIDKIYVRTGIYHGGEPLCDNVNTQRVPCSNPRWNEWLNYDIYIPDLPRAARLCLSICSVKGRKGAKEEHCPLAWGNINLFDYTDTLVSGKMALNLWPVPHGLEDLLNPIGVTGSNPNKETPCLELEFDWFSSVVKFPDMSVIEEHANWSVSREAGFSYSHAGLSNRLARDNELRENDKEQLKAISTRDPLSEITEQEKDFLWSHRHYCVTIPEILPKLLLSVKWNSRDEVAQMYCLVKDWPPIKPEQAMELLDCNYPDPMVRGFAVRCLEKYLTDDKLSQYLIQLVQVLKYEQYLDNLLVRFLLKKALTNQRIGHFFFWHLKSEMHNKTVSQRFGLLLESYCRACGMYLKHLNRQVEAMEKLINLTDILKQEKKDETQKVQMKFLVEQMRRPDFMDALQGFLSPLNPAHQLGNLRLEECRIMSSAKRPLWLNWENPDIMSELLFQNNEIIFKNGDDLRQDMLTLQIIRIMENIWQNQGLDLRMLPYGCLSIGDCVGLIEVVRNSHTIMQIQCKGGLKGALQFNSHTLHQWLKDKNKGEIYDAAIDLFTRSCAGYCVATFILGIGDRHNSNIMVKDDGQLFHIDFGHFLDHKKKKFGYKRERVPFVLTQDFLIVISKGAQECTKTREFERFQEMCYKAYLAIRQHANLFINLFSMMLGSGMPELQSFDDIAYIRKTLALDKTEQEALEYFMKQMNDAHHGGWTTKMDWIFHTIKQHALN
# [5] = biological target: Phosphatidylinositol 4,5-bisphosphate 3-kinase catalytic subunit alpha isoform (Homo sapiens) (UniProt P42336); settings: at 1 µM
# [6] = biological target: T2, Phosphatidylinositol 4,5-bisphosphate 3-kinase catalytic subunit delta isoform (Homo sapiens) (UniProt O00329); settings: at 0.1 µM
# T2 sequence (whole entry): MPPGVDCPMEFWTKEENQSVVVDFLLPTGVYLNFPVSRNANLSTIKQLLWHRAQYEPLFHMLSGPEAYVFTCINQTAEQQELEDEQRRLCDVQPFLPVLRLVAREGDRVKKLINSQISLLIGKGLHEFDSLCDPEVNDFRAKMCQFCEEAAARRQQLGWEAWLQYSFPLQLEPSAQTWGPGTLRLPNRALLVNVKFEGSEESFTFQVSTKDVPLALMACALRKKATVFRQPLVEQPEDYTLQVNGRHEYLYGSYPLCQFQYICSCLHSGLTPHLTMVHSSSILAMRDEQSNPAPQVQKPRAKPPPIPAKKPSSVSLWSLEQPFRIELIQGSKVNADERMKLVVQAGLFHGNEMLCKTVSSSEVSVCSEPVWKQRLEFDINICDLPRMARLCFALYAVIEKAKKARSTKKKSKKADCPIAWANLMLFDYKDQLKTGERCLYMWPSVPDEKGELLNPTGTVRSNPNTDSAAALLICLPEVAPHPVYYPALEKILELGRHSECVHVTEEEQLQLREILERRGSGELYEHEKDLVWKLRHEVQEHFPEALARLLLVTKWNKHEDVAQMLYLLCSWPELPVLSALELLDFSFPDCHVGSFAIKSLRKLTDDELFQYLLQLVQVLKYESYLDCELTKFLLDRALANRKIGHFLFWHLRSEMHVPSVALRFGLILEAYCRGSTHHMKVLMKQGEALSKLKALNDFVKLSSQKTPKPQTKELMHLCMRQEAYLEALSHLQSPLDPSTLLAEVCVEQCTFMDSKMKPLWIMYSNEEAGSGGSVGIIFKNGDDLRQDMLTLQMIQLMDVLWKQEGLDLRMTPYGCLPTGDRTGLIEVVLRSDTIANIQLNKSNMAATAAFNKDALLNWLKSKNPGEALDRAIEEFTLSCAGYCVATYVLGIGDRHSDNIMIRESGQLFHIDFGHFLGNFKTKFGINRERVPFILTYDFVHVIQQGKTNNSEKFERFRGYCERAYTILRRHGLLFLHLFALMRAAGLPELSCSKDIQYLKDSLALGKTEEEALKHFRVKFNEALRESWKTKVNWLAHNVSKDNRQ
# [7] = biological target: T2, Phosphatidylinositol 4,5-bisphosphate 3-kinase catalytic subunit delta isoform (Homo sapiens); settings: at 1 µM
# [8] = biological target: Phosphatidylinositol 4-kinase beta (Homo sapiens) (UniProt Q9UBF8); settings: at 0.1 µM
# Sequence of Phosphatidylinositol 4-kinase beta (Homo sapiens) (Q9UBF8 2-816 limits assumed): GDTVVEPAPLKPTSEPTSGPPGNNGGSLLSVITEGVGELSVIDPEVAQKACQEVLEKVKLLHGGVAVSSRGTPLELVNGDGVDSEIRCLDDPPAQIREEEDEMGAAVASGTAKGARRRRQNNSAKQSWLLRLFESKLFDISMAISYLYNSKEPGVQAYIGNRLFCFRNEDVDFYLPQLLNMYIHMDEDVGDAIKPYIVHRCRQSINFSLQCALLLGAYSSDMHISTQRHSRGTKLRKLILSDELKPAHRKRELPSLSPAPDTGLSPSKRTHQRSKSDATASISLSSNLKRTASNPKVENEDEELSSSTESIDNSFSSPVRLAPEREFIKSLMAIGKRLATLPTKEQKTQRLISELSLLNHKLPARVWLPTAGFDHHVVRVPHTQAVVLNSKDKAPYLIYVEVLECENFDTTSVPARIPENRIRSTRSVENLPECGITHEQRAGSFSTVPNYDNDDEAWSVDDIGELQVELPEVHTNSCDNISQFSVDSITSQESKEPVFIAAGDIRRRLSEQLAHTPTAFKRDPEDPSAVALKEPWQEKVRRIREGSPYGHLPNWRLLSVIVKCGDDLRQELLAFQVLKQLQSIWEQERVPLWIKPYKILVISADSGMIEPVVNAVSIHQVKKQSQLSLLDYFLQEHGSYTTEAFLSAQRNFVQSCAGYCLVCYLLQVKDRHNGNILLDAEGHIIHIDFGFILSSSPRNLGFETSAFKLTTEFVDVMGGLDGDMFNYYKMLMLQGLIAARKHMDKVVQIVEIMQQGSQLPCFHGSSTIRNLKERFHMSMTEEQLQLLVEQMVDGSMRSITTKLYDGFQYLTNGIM
# [9] = biological target: Phosphatidylinositol 4-kinase beta (Homo sapiens) (UniProt Q9UBF8); settings: at 1 µM
# [10] = biological target: Sphingosine kinase 1 (Homo sapiens) (UniProt Q9NYA1); settings: at 0.1 µM;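 also: mean percent inhibition of SPHK1 activity, measured within the GSK PKIS screening panel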
# Sequence of Sphingosine kinase 1 (Homo sapiens) (Q9NYA1 whole entry): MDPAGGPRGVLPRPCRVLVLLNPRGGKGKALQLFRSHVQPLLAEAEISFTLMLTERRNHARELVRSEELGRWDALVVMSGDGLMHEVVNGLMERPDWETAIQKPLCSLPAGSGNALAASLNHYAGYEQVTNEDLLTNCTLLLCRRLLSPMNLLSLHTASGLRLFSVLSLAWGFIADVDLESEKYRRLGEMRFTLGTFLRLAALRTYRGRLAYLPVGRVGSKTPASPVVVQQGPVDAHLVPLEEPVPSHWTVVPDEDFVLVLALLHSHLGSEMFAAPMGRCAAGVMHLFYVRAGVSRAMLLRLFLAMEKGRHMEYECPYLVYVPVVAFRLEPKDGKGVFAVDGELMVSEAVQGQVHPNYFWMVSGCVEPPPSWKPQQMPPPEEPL
SMILES,inhibition [1],inhibition [2],inhibition [3],inhibition [4],inhibition [5],inhibition [6],inhibition [7],inhibition [8],inhibition [9],inhibition [10]
CCN1CCC(CC(=O)Nc2n[nH]c3nc(-c4cccs4)c(Br)cc23)CC1,-2.22%,1.28%,1.67%,-1.25%,-0.57%,0.69%,2.28%,4.28%,-0.5%,-0.97%
O=C1NC(=O)C(c2ccccc2Cl)=C1Nc1cccc(O)c1,0.99%,-0.74%,1.37%,1.03%,1.86%,2.66%,3.71%,1.19%,-2.78%,-1.24%
Cc1ccc(NC(=O)c2ccnc(N3CCCC3)c2)cc1-c1ccc(C(=O)NCC2CC2)cc1,4.14%,-2.03%,-3.61%,4.02%,14.5%,3.4%,14.4%,-4.29%,-0.13%,-0.32%
COc1cc2ncn(-c3cc(OCc4ccccc4C(F)(F)F)c(C(N)=O)s3)c2cc1OC,6.13%,-1.32%,0.47%,4.61%,18.7%,2.08%,15.9%,-3.15%,1.79%,1.28%
CCc1cccc(NC(=O)Nc2ccc(Oc3ccc4nc(NC(=O)OC)[nH]c4c3)cc2)c1,1.54%,0.34%,1.37%,0.8%,2.44%,0.28%,3.23%,5.24%,-4.52%,–
NCc1ccc(-c2nc(-c3ccc(Cl)c(O)c3)c(-c3ccncc3)[nH]2)cc1,2.04%,-1.76%,-4.18%,-0.47%,3.94%,0.9%,6.6%,-3.9%,-2.79%,2.55%
O=C(Nc1n[nH]c2nc(-c3ccco3)c(Br)cc12)C1CC1,2.11%,-4.07%,-5.19%,5.44%,4.94%,2.6%,3.08%,0.77%,5.14%,0.46%
CS(=O)(=O)CCNCc1ccc(-c2ccc3ncnc(Nc4ccc(OCc5ccccc5)c(Cl)c4)c3c2)o1,6.3%,-1.42%,1.52%,-1.12%,-0.19%,-2.16%,-1.17%,-0.03%,3.61%,1.23%
COc1ccccc1Nc1ncc(-c2ccccc2)o1,4.08%,-4.21%,-2.61%,5.32%,6.11%,0.95%,2.27%,-0.97%,0.94%,0%
COc1ccc(-c2nn3ncccc3c2-c2ccnc(Nc3ccc(Cl)c(C(F)(F)F)c3)n2)cc1,0.36%,-1.95%,-0.38%,1%,10.4%,-0.59%,2.57%,-1.86%,0.08%,19.3%
CC1=C(C(=O)Nc2ccc3[nH]ncc3c2)C(c2ccc(Cl)c(Cl)c2)CC(=O)N1 (configuration not stated),1.19%,-1.56%,-3.22%,-0.33%,-0.79%,0.18%,1.04%,0.44%,-1.19%,0.43%
CC(=O)Nc1cccc(C#Cc2cncnc2Nc2ccc(OCc3cccc(F)c3)c(Cl)c2)n1,-1.66%,1.83%,6.55%,1.06%,-3.01%,-2.12%,-0.16%,2.97%,0.88%,0.46%
NS(=O)(=O)c1cccc(-c2ccc3c(NC(=O)C4CC4)n[nH]c3c2)c1,-1.58%,1.47%,1.47%,2.99%,3.6%,7.35%,8.71%,1.29%,-3.98%,0.58%
CNC(=O)c1cncc(/C=C/c2c(Cl)cccc2Cl)c1,6.19%,-3.5%,-0.45%,2.99%,2.83%,0.54%,0.66%,-0.69%,2.57%,-1.45%
CN(C)c1cc2c(Nc3ccc4nc(Cc5ccccc5)[nH]c4c3)ncnc2cn1,2.45%,-1.74%,-1.6%,7%,8.83%,7.22%,8.91%,-2.6%,5.38%,-1.38%
Nc1nc(-c2ccccn2)c(-c2ccc3ncccc3n2)s1,1.76%,-1.15%,-0.55%,4.05%,5.74%,2.87%,3.05%,4.8%,0.96%,-1.16%
CC1=C(C(=O)Nc2ccc3[nH]ncc3c2)C(c2ccc(F)cc2)NC(=O)N1 (configuration not stated),1.7%,-0.16%,-1.24%,2.51%,5.96%,2.41%,3.62%,1.44%,1.28%,1.05%

SMILES,inhibition [1],inhibition [2],inhibition [3],inhibition [4],inhibition [5],inhibition [6],inhibition [7],inhibition [8],inhibition [9],inhibition [10]
Fc1cccc(COc2ccc(Nc3ncnc4sc(-c5cccs5)cc34)cc2Cl)c1,0.86%,0.18%,-1.11%,0.9%,4.07%,-0.78%,2.29%,0.44%,-0.43%,-1.15%
O=C1NC(=O)C(c2ccc(Cl)cc2)=C1Nc1ccc(Cl)c(C(=O)O)c1,-2.21%,1.64%,3.21%,1.09%,2.23%,3.38%,2.76%,-1.72%,-4.96%,-1.27%
CS(=O)(=O)CCNCc1nc(-c2ccc3ncnc(Nc4ccc(F)c(Cl)c4)c3c2)cs1,1.73%,-0.47%,1.62%,1.55%,16.8%,1.95%,5.42%,6.61%,5.06%,-0.56%
[O-][S+]1CCN(Cc2ccc(-c3ccc4ncnc(Nc5ccc(OCc6ccccc6)c(F)c5)c4c3)o2)CC1,2.56%,-2.36%,-4.42%,1.82%,3.14%,2.61%,5.44%,-0.3%,-1.35%,-0.6%
Fc1cccc(COc2ccc(Nc3ncnc4cc(-c5ccc[nH]5)sc34)cc2Cl)c1,2.1%,-1.71%,-1.58%,3.58%,10.8%,2.77%,9.44%,-8.05%,2.94%,1.48%
COc1cc2ncn(-c3cc(O[C@@H](C)c4ccccc4Cl)c(C(N)=O)s3)c2cc1OC,3.72%,-2.61%,-2.08%,4.55%,11.5%,2.44%,10.6%,3.29%,-6.07%,1.31%
O=C1NC(=O)C(N2CCc3ccccc32)=C1c1ccc(Cl)cc1,3.35%,-1.77%,-3.78%,4.21%,6.29%,3.6%,5.56%,-1.76%,-1.34%,–
NC(=O)c1cccc(Nc2nccc(Nc3cccc4[nH]ncc34)n2)c1,1.3%,1.99%,2.55%,-1.08%,6.41%,1.39%,10.7%,4.75%,10.2%,-1.36%
CCn1c(-c2nonc2N)nc2cncc(C(=O)N3CC[C@H](N)C3)c21,3.17%,-1.03%,-0.35%,5.37%,4.64%,3.17%,3.95%,-6.46%,-9.74%,-0.79%
COc1cc(C=NNc2ncnc3c2cnn3-c2ccccc2)ccc1O,5.79%,-0.73%,0.63%,6.59%,15.9%,8.17%,18%,-0.81%,-0.12%,-0.86%
COc1ccc(-c2ccncc2)cc1C(N)=O,5.57%,-3.43%,-2.49%,5.07%,4.31%,2.29%,3.83%,-1.68%,4.03%,1.01%
COc1cc(C)c(NC(=O)CN(C)C)cc1Nc1nc(Nc2cccc(F)c2C(N)=O)c2cc[nH]c2n1,1.38%,-2.61%,-3.29%,0.75%,0.03%,0.12%,2.2%,5.07%,1.45%,–
Nc1ncnc2occ(-c3ccc(NC(=O)Nc4cccc(C(F)(F)F)c4)cc3)c12,37.5%,1.49%,18.5%,4.75%,4.88%,1.25%,4.92%,-1.39%,1.22%,0.57%
COc1cc2ncn(-c3cc(O[C@H](C)c4ccccc4Cl)c(C(N)=O)s3)c2cc1OC,3.72%,0.35%,7.77%,7.21%,36.1%,13.6%,59.9%,2.43%,-0.59%,1.83%
COc1cc2ncn(-c3cc(OCc4ccccc4Cl)c(C(N)=O)s3)c2cc1OC,0.85%,-1.26%,-1.23%,0.86%,19.6%,0.19%,18.4%,-5.9%,1.54%,2.8%
CS(=O)(=O)CCN(CC#N)Cc1ccc(-c2ccc3ncnc(Nc4ccc(OCc5cccc(F)c5)c(Cl)c4)c3c2)o1,2.68%,-2.4%,-1.01%,2.09%,4.03%,1.1%,4.27%,2.65%,3.34%,1.82%

# — ChEMBL document CHEMBL1961873, “Compounds: GSK PKIS; Assays: Nanosyn kinase panel” (2012)
